Source: PubChem BioAssay AID1159580 (chemical genetic matrix, 2015)
Screen size: about 5,500 compounds; about 2,000 (36%) were called active. About 18% were inconclusive and are not listed. Some of the results follow. A number with no mark means an inactive call. No stated cut-off is given here; in the data, active means normalized growth mostly below about 0.91 (no sharp cut-off); inconclusive means no clear call, values can overlap the other calls; inactive means mostly above about 0.92.

Assay: chemical genetic growth profiling, strain panel (AID 1159580);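 further: tested at 20 µM; growth read once vehicle control cultures reached saturation at 30 °C; 1 = growth at the plate median or of vehicle wells; lower values mean less growth of the strain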
Details: growth OD

C[C@](N)(Cc1ccc(O)c(O)c1)C(=O)O
normalized growth (S. cerevisiae deletion strains, locus YJR075W, strain HOC1, hits give low values): 1.01 | normalized growth (S. cerevisiae deletion strains, locus YKL009W, strain mrt4, hits give low values): 0.97 | normalized growth (S. cerevisiae deletion strains, locus YKL068W, hits give low values): 0.997 | normalized growth (S. cerevisiae deletion strains, locus YKL085W, strain MDH1 (second series), hits give low values): 0.983 | normalized growth (S. cerevisiae deletion strains, locus YKL085W, strain MDH1, hits give low values): 0.983 | normalized growth (S. cerevisiae deletion strains, locus YKL160W, strain elf1, hits give low values): 0.927 | normalized growth (S. cerevisiae deletion strains, locus YKL190W, strain CNB1, hits give low values): 0.951 | normalized growth (S. cerevisiae deletion strains, locus YKR001C, strain vps1, hits give low values): 0.979 | normalized growth (S. cerevisiae deletion strains, locus YKR026C, strain gcn3, hits give low values): 0.986 | normalized growth (S. cerevisiae deletion strains, locus YKR091W, strain srl3, hits give low values): 0.972 | normalized growth (S. cerevisiae deletion strains, locus YLL001W, strain dnm1, hits give low values): 0.914 | normalized growth (S. cerevisiae deletion strains, locus YLL026W, hits give low values): 0.984 | normalized growth (S. cerevisiae deletion strains, locus YLL041C, strain sdh2, hits give low values): 0.994 | normalized growth (S. cerevisiae deletion strains, locus YLR027C, strain aat2, hits give low values): 0.983 | normalized growth (S. cerevisiae deletion strains, locus YLR039C, strain RIC1, hits give low values): 0.975 | normalized growth (S. cerevisiae deletion strains, locus YLR058C, strain SHM2, hits give low values): 0.979 | normalized growth (S. cerevisiae deletion strains, locus YLR102C, strain apc9, hits give low values): 1 | normalized growth (S. cerevisiae deletion strains, locus YLR113W, strain HOG1, hits give low values): 1 | normalized growth (S. cerevisiae deletion strains, locus YLR221C, strain rsa3, hits give low values): 0.911 | normalized growth (S. cerevisiae deletion strains, locus YLR258W, strain gsy2, hits give low values): 0.959 | normalized growth (S. cerevisiae deletion strains, locus YLR262C, strain YPT6 (second series), hits give low values): 0.892 | normalized growth (S. cerevisiae deletion strains, locus YLR262C, strain YPT6, hits give low values): 0.878 | normalized growth (S. cerevisiae deletion strains, locus YLR268W, strain sec22, hits give low values): 1.06 | normalized growth (S. cerevisiae deletion strains, locus YLR320W, strain mms22, hits give low values): 0.944 | normalized growth (S. cerevisiae deletion strains, locus YLR330W, strain CHS5, hits give low values): 0.982 | normalized growth (S. cerevisiae deletion strains, locus YLR342W, strain FKS1 (second series), hits give low values): 0.861 | normalized growth (S. cerevisiae deletion strains, locus YLR342W, strain FKS1, hits give low values): 0.967 | normalized growth (S. cerevisiae deletion strains, locus YLR357W, strain rsc2, hits give low values): 0.92 | normalized growth (S. cerevisiae deletion strains, locus YLR370C, strain arc18, hits give low values): 0.945 | normalized growth (S. cerevisiae deletion strains, locus YLR371W, strain rom2, hits give low values): 0.983 | normalized growth (S. cerevisiae deletion strains, locus YLR384C, strain iki3, hits give low values): 0.981 | normalized growth (S. cerevisiae deletion strains, locus YLR418C, strain cdc73, hits give low values): 1 | normalized growth (S. cerevisiae deletion strains, locus YML016C, strain PPZ1, hits give low values): 0.957 | normalized growth (S. cerevisiae deletion strains, locus YML032C, strain rad52, hits give low values): 1.01 | normalized growth (S. cerevisiae deletion strains, locus YML120C, strain ndi1, hits give low values): 0.915 | normalized growth (S. cerevisiae deletion strains, locus YML124C, strain tub3, hits give low values): 0.993 | normalized growth (S. cerevisiae deletion strains, locus YMR058W, strain fet3, hits give low values): 0.944 | normalized growth (S. cerevisiae deletion strains, locus YMR078C, strain ctf18, hits give low values): 0.99 | normalized growth (S. cerevisiae deletion strains, locus YMR125W, strain sto1, hits give low values): 0.941 | normalized growth (S. cerevisiae deletion strains, locus YMR129W, hits give low values): 0.985 | normalized growth (S. cerevisiae deletion strains, locus YMR205C, strain PFK2, hits give low values): 0.983 | normalized growth (S. cerevisiae deletion strains, locus YMR223W, strain ubp8, hits give low values): 0.938 | normalized growth (S. cerevisiae deletion strains, locus YMR231W, strain pep5, hits give low values): 0.988 | normalized growth (S. cerevisiae deletion strains, locus YMR263W, strain SAP30, hits give low values): 1 | normalized growth (S. cerevisiae deletion strains, locus YMR307W, strain GAS1, hits give low values): 0.765 | normalized growth (S. cerevisiae deletion strains, locus YNL067W, strain RPL9B, hits give low values): 0.979 | normalized growth (S. cerevisiae deletion strains, locus YNL071W, strain lat1, hits give low values): 0.978 | normalized growth (S. cerevisiae deletion strains, locus YNL128W, strain TEP1, hits give low values): 0.896 | normalized growth (S. cerevisiae deletion strains, locus YNL153C, strain GIM3, hits give low values): 1.01 | normalized growth (S. cerevisiae deletion strains, locus YNL183C, strain NPR1, hits give low values): 0.976 | normalized growth (S. cerevisiae deletion strains, locus YNL209W, strain ssb2, hits give low values): 0.891 (active) | normalized growth (S. cerevisiae deletion strains, locus YNL233W, strain BNI4, hits give low values): 0.972 | normalized growth (S. cerevisiae deletion strains, locus YNL248C, strain rpa49, hits give low values): 0.979 | normalized growth (S. cerevisiae deletion strains, locus YNL250W, strain rad50, hits give low values): 0.982 | normalized growth (S. cerevisiae deletion strains, locus YNL271C, strain bni1, hits give low values): 0.989 | normalized growth (S. cerevisiae deletion strains, locus YNL298W, strain CLA4, hits give low values): 0.999 | normalized growth (S. cerevisiae deletion strains, locus YNL307C, strain MCK1, hits give low values): 0.996 | normalized growth (S. cerevisiae deletion strains, locus YNL322C, strain KRE1 (second series), hits give low values): 0.96 | normalized growth (S. cerevisiae deletion strains, locus YNL322C, strain KRE1, hits give low values): 0.984 | normalized growth (S. cerevisiae deletion strains, locus YNR049C, strain mso1, hits give low values): 0.969 | normalized growth (S. cerevisiae deletion strains, locus YNR052C, strain pop2, hits give low values): 0.991 | normalized growth (S. cerevisiae deletion strains, locus YOL006C, strain TOP1, hits give low values): 0.529 (active) | normalized growth (S. cerevisiae deletion strains, locus YOL012C, strain htz1): 0.552 | normalized growth (S. cerevisiae deletion strains, locus YOL147C, strain pex11, hits give low values): 0.989 | normalized growth (S. cerevisiae deletion strains, locus YOR001W, strain rrp6, hits give low values): 1.02 | normalized growth (S. cerevisiae deletion strains, locus YOR061W, strain CKA2, hits give low values): 0.938 | normalized growth (S. cerevisiae deletion strains, locus YOR069W, strain VPS5, hits give low values): 0.991 | normalized growth (S. cerevisiae deletion strains, locus YOR070C, strain gyp1, hits give low values): 0.988 | normalized growth (S. cerevisiae deletion strains, locus YOR080W, strain dia2, hits give low values): 0.956 | normalized growth (S. cerevisiae deletion strains, locus YOR083W, strain WHI5, hits give low values): 0.919 | normalized growth (S. cerevisiae deletion strains, locus YOR106W, strain vam3, hits give low values): 0.885 | normalized growth (S. cerevisiae deletion strains, locus YOR136W, strain idh2, hits give low values): 0.99 | normalized growth (S. cerevisiae deletion strains, locus YOR144C, strain elg1, hits give low values): 1.01 | normalized growth (S. cerevisiae deletion strains, locus YOR184W, strain ser1, hits give low values): 0.998 | normalized growth (S. cerevisiae deletion strains, locus YOR231W, strain MKK1, hits give low values): 1.03 | normalized growth (S. cerevisiae deletion strains, locus YOR265W, strain rbl2, hits give low values): 0.956 | normalized growth (S. cerevisiae deletion strains, locus YOR270C, strain vph1, hits give low values): 0.965 | normalized growth (S. cerevisiae deletion strains, locus YOR290C, strain snf2, hits give low values): 0.86 (active) | normalized growth (S. cerevisiae deletion strains, locus YOR316C, strain cot1, hits give low values): 1 | normalized growth (S. cerevisiae deletion strains, locus YPL051W, strain arl3, hits give low values): 0.947 | normalized growth (S. cerevisiae deletion strains, locus YPL055C, strain LGE1, hits give low values): 0.915 | normalized growth (S. cerevisiae deletion strains, locus YPL078C, strain atp4, hits give low values): 0.947 | normalized growth (S. cerevisiae deletion strains, locus YPL106C, strain sse1, hits give low values): 0.882 | normalized growth (S. cerevisiae deletion strains, locus YPL240C, strain hsp82, hits give low values): 0.979 | normalized growth (S. cerevisiae deletion strains, locus YPL241C, strain CIN2, hits give low values): 0.966 | normalized growth (S. cerevisiae deletion strains, locus YPL256C, strain CLN2, hits give low values): 1.08 | normalized growth (S. cerevisiae deletion strains, locus YPR119W, strain clb2, hits give low values): 0.993 | normalized growth (S. cerevisiae deletion strains, locus YPR141C, strain kar3, hits give low values): 0.987 | normalized growth (S. cerevisiae deletion strains, locus YPR163C, strain tif3, hits give low values): 1 | normalized growth (S. cerevisiae deletion strains, locus YPR167C, strain met16, hits give low values): 0.997 | normalized growth (S. cerevisiae deletion strains, strain wtn01, hits give low values): 1.01 | normalized growth (S. cerevisiae strains, strain wild type, hits give low values): 0.9 (active)
